Only some compounds are listed: those with a hit (about 6.9% of all), similar ones and a draw of the others.
NS3h inh CB: HCV NS3 helicase inhibitors, primary screen, biochemical, fluorescence polarization, ChemBridge library; Hepatitis C virus NS3 helicase; NS3h Cy5-dT15 DNA binding; inhibition, % at 100 µM; 1.6% of 16,000 active;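 active = inhibition above the average over every tested compound plus 3 SD, cut at about 40% in these data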
Cy5 interf NS3h: Cy5 fluorescence quenchers or enhancers, artefact control for HCV NS3 helicase inhibitor project, biochemical, ChemBridge library, Cy5 readout. Cy5-dT15 DNA with NS3h, fluorescence interference; actives lie on both sides; signal over control mean, under 1 quenches. AID 720488, 2013. fluorescence interference ratio at 100 µM. 6% of 16,000 active;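 active = compound fluorescence over control fluorescence at most 0.8, a quencher, or at least a set upper limit, an enhancer; inactive = ratio between 0.8 and the set upper limit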
HCV NS3h conf: HCV NS3 helicase inhibitors, retest, confirmation, biochemical, fluorescence polarization, ChemBridge library. shares compounds with NS3h inh CB. NS3h binding to Cy5-dT15 DNA. inhibition, % at 100 µM. 20% of 240 active. AID 720485, 2013;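 active = percent inhibition of 50% or more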
SSB FP counter: E. coli SSB-DNA binding inhibitors, counter-screen for HCV NS3 helicase inhibitor project, biochemical, fluorescence polarization, selected ChemBridge compounds; shares compounds with NS3h inh CB; E. coli SSB binding Cy5-dT15; inhibition, % at 100 µM; 40% of 240 active;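 active = inhibition of at least 50%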;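 also: displacers lower Cy5 polarization so higher inhibition means more SSB displaced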
Target sequence (P0AGE0 whole entry, looked up): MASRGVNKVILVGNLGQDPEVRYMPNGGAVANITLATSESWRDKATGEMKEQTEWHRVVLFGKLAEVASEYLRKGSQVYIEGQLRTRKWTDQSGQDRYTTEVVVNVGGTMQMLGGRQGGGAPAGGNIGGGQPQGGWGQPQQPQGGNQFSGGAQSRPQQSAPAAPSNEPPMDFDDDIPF
Cy5 SSB interf: Cy5 fluorescence interference with SSB-bound oligo, artefact control for HCV NS3 helicase inhibitor project, biochemical, E. coli SSB, selected ChemBridge compounds | AID 720487, 2013 | fluorescence interference ratio at 100 µM | Cy5-dT15/E. coli SSB fluorescence interference; actives lie on both sides | shares compounds with NS3h inh CB | 8% of 240 active;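 active = fluorescence interference ratio at or above 1.2, signal boosting, or at or below 0.8, signal quenching; inactive = ratio between 0.8 and 1.2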
Cy5 interf conf: Cy5-DNA-NS3h complex fluorescence interference, confirmation, artefact control for HCV NS3 helicase inhibitor project, biochemical, ChemBridge library; shares compounds with NS3h inh CB; Cy5-dT15 DNA/NS3h fluorescence interference counterscreen; fluorescence interference ratio at 100 µM, hits read low; 44% of 240 active; AID 720489, 2013;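 active = fluorescence interference ratio at or below 0.8 quencher or at or above a set limitenhancer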
A number is an active result; 0 = inactive; - = no result given.

SMILES	NS3h inh CB	Cy5 interf NS3h	HCV NS3h conf	SSB FP counter	Cy5 SSB interf	Cy5 interf conf
O=C1NC(=O)N(c2ccccc2)C(=O)/C1=C\c1ccc(-c2cccc(C(=O)O)c2)o1	51	0	0	53	0	0
Cc1ccc(/C=N\N2C(=O)c3ccccc3C2=O)s1	0	0	-	-	-	-
CC(C)c1ccc(NC(=O)c2ccc(CN3CCc4ccccc4C3)cc2)cc1	0	0	-	-	-	-
COc1ccc(OC)c(NC(=O)c2ccc3c(c2)C(=O)N(c2cccc([N+](=O)[O-])c2)C3=O)c1	0	0	-	-	-	-
Cc1ccc(-c2nnc(Nc3ccc4c(c3)ncn4C)c3ccccc23)cc1	0	0	-	-	-	-
COc1cc([N+](=O)[O-])ccc1-c1ccc(/C=C2\C(=O)NC(=S)N(c3ccc(C)cc3)C2=O)o1	0	0	-	-	-	-
Cc1ccc(C)n1-c1ccc(C(=O)O)c(O)c1	90	1.3	101	99	0	0
COc1ccc(-c2cc(C(=O)Nc3ccccc3Cl)c3ccccc3n2)cc1	0	0	-	-	-	-
O=C1NN(c2ccc(Cl)cc2)C(=O)/C1=C\c1ccc(-c2cccc(C(=O)O)c2)o1	55	0	0	61	0	0.73
CCOc1ccc(NC(=O)CN(c2ccc(C(C)C)cc2)S(=O)(=O)c2ccccc2)cc1	0	0	-	-	-	-
COC(=O)c1ccccc1NC1=NS(=O)(=O)c2ccccc21	0	0	-	-	-	-
CCOc1ccc2ccccc2c1C=C1C(=O)NC(=S)NC1=O	44	0	0	0	0	0
O=C1NN(c2ccc(Cl)cc2)C(=O)/C1=C\c1ccc(-c2ccc(Cl)c(C(=O)O)c2)o1	52	0.8	0	0	0	0
Cc1ccc(N2C(=O)c3ccccc3NC2c2cccc(F)c2)cc1 (stereo not given)	0	0	0	0	0	0.72
CN(C)c1ccc(/C=N\N2C(=O)/C(=C/c3ccc(N(C)C)cc3)SC2=S)cc1	0	0	-	-	-	-
O=C(Nc1ccc(NC(=O)c2ccccc2Br)cc1)c1ccccc1Br	0	0	-	-	-	-
Cc1nn2c3ccccc3n(C)c2c1C(=O)/C=C/c1ccccc1	0	0	-	-	-	-
COc1ccc(Br)cc1/C=C/C(=O)Nc1ccc(Cl)cn1	0	0	-	-	-	-
COC(=O)c1ccccc1NC(=O)CN(c1cccc(OC)c1)S(=O)(=O)c1ccccc1	0	0	-	-	-	-
CCC(CC)NCc1cc(Br)ccc1OC	0	0	-	-	-	-
O=C1NC(=O)N(c2ccc(Cl)cc2)C(=O)/C1=C/c1ccc(-c2ccc(Cl)c(C(=O)O)c2)o1	67	0	63	77	0	0
O=C(Nc1nnc(C23CC4CC(CC(C4)C2)C3)s1)c1ccccc1F	0	0	-	-	-	-
O=C1NN(c2ccc(F)c(Cl)c2)C(=O)/C1=C\c1ccc(-c2cccc(C(=O)O)c2)o1	43	0.8	0	0	0	0
Cc1ccc(/C=C2/SC(=O)N(c3ccccc3)C2=O)cc1	0	0	-	-	-	-
O=C(NC(=S)Nc1ccc(C(=O)N2CCOCC2)cc1)c1cccs1	0	0	-	-	-	-
SMILES	NS3h inh CB	Cy5 interf NS3h	HCV NS3h conf	SSB FP counter	Cy5 SSB interf	Cy5 interf conf
CCOC(=O)c1ccc(NC(=O)CN(c2ccc(OC)cc2OC)S(C)(=O)=O)cc1	0	0	-	-	-	-
CCOc1ccc(S(=O)(=O)N2CCOCC2)cc1	0	0	-	-	-	-
O=C1NC(=S)S/C1=C\c1ccc(-c2ccccc2C(=O)O)o1	62	0	53	110	0.79	0
COc1ccc(/C(N)=N\OC(=O)c2cccc([N+](=O)[O-])c2C)cc1	0	0	-	-	-	-
COc1cc(N)ccc1-n1c(C)ccc1C	68	0.7	0	0	0.69	0.61
CCCCCCN1C(=O)C(=O)C(=C(O)c2ccccc2)C1c1ccc(F)cc1 (stereo not given)	0	0	-	-	-	-
Cc1ccc(C)n1-c1cc(C(=O)O)ccc1O	96	1.4	85	104	0	0
O=C(NC(=S)Nc1cccc2ccccc12)c1ccco1	0	0	-	-	-	-
CCN(CC)CCN1C(=O)c2ccccc2NC1c1cccc(F)c1 (stereo not given)	41	0	0	0	0	0

Compound activity (PubChem BioAssay)
